Among all 1,200 compounds or so, about 600 (50%) were called active. The set was probably picked from earlier hits. The list shows a part of the results. Entries with a potency or affinity are not part of this list. Unmarked numbers belong to inactive results. Rule as the data show it: active = inhibition above about 42%; inactive = the rest.

This assay deals with SUMO-conjugating enzyme UBC9 (Homo sapiens) (UniProt P63279). As to the kind of experiment: SUMOylation inhibitor hit validation, confirmation, SUMOylation inhibitor project, biochemical, AlphaScreen (AID 2018). Conditions: AlphaScreen in vitro SUMOylation assay; at 35 µM; active compounds read high. For orientation: In Alpha technology, singlet oxygen from a donor bead excites a nearby acceptor bead.
Chain of SUMO-conjugating enzyme UBC9 (Homo sapiens) (P63279 whole entry, looked up): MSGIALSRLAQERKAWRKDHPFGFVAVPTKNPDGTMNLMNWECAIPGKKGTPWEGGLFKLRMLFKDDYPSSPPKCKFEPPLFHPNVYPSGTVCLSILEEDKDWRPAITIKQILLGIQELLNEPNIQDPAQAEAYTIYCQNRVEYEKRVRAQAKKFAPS
As usually defined, the inhibition is the drop in the measured response relative to a control, in per cent. Turning to `CCCCn1c(NC(C)=O)c(C#N)c2nc3ccccc3nc21`, the inhibition is 15.5%. The value for `CN(C)CCCn1c(N)c(C#N)c2nc3ccccc3nc21` was 38.6%.

As for `CCc1cc2c(=O)nc3n(c2s1)Cc1ccccc1/C3=C(/O)c1cccc([N+](=O)[O-])c1`, the inhibition was 16.9%.

With `NS(=O)(=O)c1cnccc1Nc1ccc(Cl)cc1`, the inhibition was -32.2%.

Consider `COc1cccc(C(=O)Nc2cccc(C(=O)NC3=NN(c4c(Cl)cc(Cl)cc4Cl)C(=O)C3)c2)c1`, for which the inhibition was 101% (active). As for `CN1CCCc2cc3c(C(F)(F)F)cc(=O)oc3nc21`, the inhibition was -9%.

`O=C1CC(CC(=O)N/N=C/c2ccccc2[N+](=O)[O-])=NN1`: the inhibition was 26.8%.

Take `Cc1ccc2[nH]c3c(c2c1)CN(C(=O)CN1CCCc2ccccc21)CC3`: the inhibition is 41%. With `CCN(CC)Cc1c(O)ccc2c(=O)c(Oc3ccccc3OC)coc12`, the inhibition was 3.9%. Regarding `CCOC(=O)c1nn(-c2ccc3c(c2)CCN3C(C)=O)cc1O`, the inhibition is 16.7%. As for `Oc1ccc(NCc2ccccc2OCc2ccccc2F)cc1`, the inhibition was 88.9% (active). `O=C(NCc1ccccc1)Nc1cccn(Cc2c(F)cccc2Cl)c1=O`: the inhibition was -15.7%. In the case of `O=C(NC1(O)C(=O)c2ccccc2C1=O)c1c(Cl)cccc1Cl`, the inhibition was 101% (active). Turning to `COc1ccc(CNC(=O)c2c(N)n(CCCN3CCOCC3)c3nc4ccccc4nc23)cc1`, the inhibition was 3.3%. As for `Cc1cc(N2C(=O)c3ccc(C(=O)Nc4ccc(O)cc4C(=O)O)cc3C2=O)no1`, the inhibition is 39.8%. `CC(=O)c1cccc(NC(=S)Nc2cccc3ccccc23)c1`: the inhibition is -7.4%. As to `CC(=O)Oc1ccc2cc(-c3nc4ccccc4n3C)c(=O)oc2c1`, the inhibition was -26.3%. The value for `N#CC(c1nc2ccccc2nc1N1CCCC1)S(=O)(=O)c1cccs1` (stereo not given) was 37.3%. Turning to `COc1ccccc1NC(=O)Cn1nc(C)n2cccc2c1=O`, the inhibition is 0.4%. On to `O=C1OC(Nc2ccc3ncccc3c2)c2ccccc21` (stereo not given), for which the inhibition was 2.1%. Regarding `CCOC(=O)Cn1c2ccc(OC)cc2c2nc3ccccc3nc21`, the inhibition was 38.7%. Turning to `COc1ccc2nc(NC(=O)CCc3ccc(OC)c(OC)c3)sc2c1`, the inhibition was -27%. Regarding `O=C(N/N=C/c1ccccc1)c1ccc(CN2C(=O)c3cccc4cccc2c34)cc1`, the inhibition was 51.5% (active). Regarding `Cn1c2ccc(Cl)cc2c2nc3ccccc3nc21`, the inhibition was 4.7%. As for `N#Cc1sc2nc(-c3ccccc3)cc(-c3ccco3)c2c1N`, the inhibition was 96.1% (active). Regarding `Cn1c(=O)c2cc(NCc3ccccc3)nnc2n(C)c1=O`, the inhibition is 12.8%. On to `CC(C)c1ccccc1NC(=O)COc1ccc(C(=O)NCCc2ccccc2)cc1`, for which the inhibition was 26.7%. In the case of `O=C(Nc1ccc2nc(-c3ccco3)c(-c3ccco3)nc2c1)N1CCN(c2ccccn2)CC1`, the inhibition was 76.6% (active). As for `O=C(Cc1cccs1)N/N=C/C=C\c1ccco1`, the inhibition is 26%.

As for `O=C1C(=O)c2ccccc2C(O)=C1CCCCl`, the inhibition is 102% (active). The value for `O=C(CNc1cccc2ccccc12)c1ccc([N+](=O)[O-])cc1` was 26.3%; that for `Cc1cc(Br)ccc1-n1[nH]c(C)c(C=Nc2cccc3nsnc23)c1=O` was 39.7%; that for `Oc1cccc(C=Nc2cccc3ccccc23)c1O` was 59% (active).

Consider `Cc1cccn2c(=O)c3cc(S(=O)(=O)c4ccccc4)c(=N)n(Cc4ccco4)c3nc12`, for which the inhibition was 27.5%. Turning to `Cc1cccc(NC(=O)CC2Nc3cccc4cccc(c34)NC2=O)c1` (stereo not given), the inhibition is 28.8%. The value for `CC(C)(C)OC(=O)c1c(N)n(CCCN2CCCC2=O)c2nc3ccccc3nc12` was -0.3%; that for `CN(C)c1cccc2c(C=C(C#N)C#N)ccc(N(C)C)c12` was 19.4%. Consider `COc1ccc(CCN2Cc3c(cccc3[N+](=O)[O-])C2=O)cc1OC`, for which the inhibition is -5.8%. On to `O=C(O)CCC(=O)Nc1ccccc1C(=O)Nc1ccccc1`, for which the inhibition is -5.9%.

On to `Cn1c(CNc2ccc(O)cc2)nc2ccccc21`, for which the inhibition was 16.9%. The value for `COc1ccc(C=Nc2cccc3ncccc23)cc1` was 16.5%; that for `COc1ccc2c(c1)-c1nc(/N=C/c3cccc(OC)c3O)sc1CC2` was 28.4%; that for `CCOCCCN1CN(Cc2ccco2)CNC1=S` was 4.1%. As to `Cc1[nH][nH]c(=O)c1C(c1ccc(-c2ccc(Cl)c(C(=O)O)c2)o1)c1c(C)[nH][nH]c1=O`, the inhibition is 73.1% (active). Turning to `Cc1ccc(NC(=S)Nc2ccc3cn[nH]c3c2)cc1`, the inhibition was 30.2%. As to `S=c1[nH]nc(-c2cc(-c3ccco3)[nH]n2)n1-c1ccccc1Cl`, the inhibition was 96.5% (active). `Cc1ccc(NC(=S)Nc2cccc3ccccc23)cc1`: the inhibition is 19.1%. Regarding `Oc1ccc(Br)cc1CNc1cccc2cccnc12`, the inhibition was 61.8% (active).

For the compound `CC(O)C(=O)N/N=C/c1cccc(Cl)c1Cl` (stereo not given), the inhibition is -34.7%. `Nc1c(C(=O)NCc2ccco2)c2nc3ccccc3nc2n1CCc1ccccc1F`: the inhibition was 2.7%. For the compound `COCCNC(=S)Nc1cccc2cnccc12`, the inhibition is -7.2%. For `Cc1ccc(/C=C(\C#N)C(=O)Nc2cccc3ncccc23)o1`, the inhibition is 23.5%. The value for `N#CC1=C(SCC(=O)NC23CC4CC(CC(C4)C2)C3)NC(=O)C(C#N)C12CCCCC2` (stereo not given) was -21.2%; that for `COc1ccc2c(c1)Cc1sc(NC(=O)c3cccs3)nc1-2` was 51.9% (active); that for `Oc1ccc(C2Nc3cccc4cccc(c34)N2)c(O)c1` was 86.1% (active). In the case of `Nc1nc(-c2ccco2)c(-c2ccco2)s1`, the inhibition is 55.9% (active). `CCOc1ccc(NC(=S)Nc2cccc3ccccc23)cc1`: the inhibition is 4.4%. Take `O=c1[nH]nc(CNc2ccc(O)cc2)c2ccccc12`: the inhibition was 9.6%. Regarding `CN(CCC#N)C(=O)COC(=O)c1c2c(nc3ccccc13)/C(=C/c1ccco1)CC2`, the inhibition was 43.2% (active). As to `Cc1cc(NCCO)c2cc(O)ccc2n1`, the inhibition is 3%. In the case of `CCOC(=O)C1=C(N)n2c(s/c(=C/c3ccco3)c2=O)=C(C(=O)OC)C1c1ccco1` (stereo not given), the inhibition was 34%. For `Cn1c(C(=O)N2COCC2(C)C)cc2c(=O)n3ccccc3nc21`, the inhibition is -16.1%. As for `Cc1cc2n(n1)SC(Nc1cccc3ccccc13)N2` (stereo not given), the inhibition is 14%.

With `CCOc1cc(NC(=S)NCc2ccco2)c(OCC)cc1NC(=O)CC`, the inhibition was -0.7%. Consider `COc1ccc(CNC(=O)c2c(C)oc3c2C(=O)c2ccccc2C3=O)cc1`, for which the inhibition was 49.7% (active).

Values taken from PubChem BioAssay AID2018 (Sanford-Burnham Center for Chemical Genomics, 2009).
